Laboratory results taken from PubChem BioAssay (NCATS).
Inconclusive results are not listed. The source made the active and inactive calls. Unless noted, calls come from the whole dose curve; as a rule, active = well fitted curve in the direction sought with a large enough effect; inconclusive = small, poorly fitted or top-dose-only effect, or another doubt; inactive = no such curve, though single readings can be large; an effect the other way counts as inactive or inconclusive.

Tests used:
[1] = qHTS to identify inhibitors of the type 1 interferon - major histocompatibility complex class I in skeletal muscle: primary screen against the NCATS Mechanism Interrogation Plate v5.0 (MIPE) Libary (AID 1347411); note: nearly all actives have a fitted effect of over 65% in size; note: potency is the fitted concentration of half-maximal effect
Method in brief: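 HLA-B HiBit myoblasts, dexamethasone-free medium + 4 ng/ml IFN-b, 24 h compound, 11-pt 1:3 from 46 uM final. Readout: Nano-Glo HiBiT lytic luminescence after 10 min lysis, RT.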

[2] = Primary qHTS for inhibitors of nuclear receptor binding SET domain protein 2 (NSD2) in an isogenic RCH-ACV NSD2 p.E1099K mutant (9B) (AID 1645876); note: nearly all actives have a fitted effect of over 70% in size; note: potency is the fitted concentration of half-maximal effect
[3] = target: Glutathione peroxidase 1 (Homo sapiens) (UniProt P07203); assay: Primary qHTS Assay for Inhibitors of Recombinant Selenoprotein Glutathione Peroxidase 1 (GPX1) (AID 1845191); note: nearly all actives have a fitted effect of over 65% in size; note: potency is the fitted concentration of half-maximal effect
Method in brief: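 GPX1 10 nM, GR 100 nM, GSH 1 mM, NADPH 0.5 mM, CHP 0.5 mM (final). 30-min cpd preincubation, RT. Ex340/Em450 read t=0, t=15 min.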

[4] = target: Phospholipid hydroperoxide glutathione peroxidase GPX4 (Homo sapiens) (UniProt P36969); assay: Primary qHTS Assay for Inhibitors of Recombinant Selenoprotein Glutathione Peroxidase 4 (GPX4) (AID 1845192); settings: outcome: dose series up to 50 µM unless noted; note: series mostly up to about 50 µM; nearly all actives have a fitted effect of over 65% in size
Method in brief: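 qHTS, GR-coupled: GPX4 200 nM + cpd 30 min RT → GSH 1 mM, NADPH 0.5 mM, GR 100 nM → CHP 0.5 mM start; fluor 340/450 at t0 and t15 min; no-enzyme wells as control.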

[5] = qHTS drug screen for cell cycle checkpoint inhibitors in PARPi-resistant BRCA-mutant ovarian cancer cell lines. (AID 1963452; calls by dose curve; note: potency is the fitted concentration of half-maximal effect); settings: PEO1/OlaR viability, CellTiter-Glo luminescence, 96 h; for Z-AUC: stronger effect = lower value
Method in brief: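 PEO1, PEO4 and PEO1/OlaR ovarian cancer cells, 600 per well, exposed 96 h at 37C to a dilution series. Viability read by CellTiter-Glo luminescence, normalized to DMSO and empty wells; activity summarized as Z-AUC.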

[6] = Primary qHTS for inhibitors of nuclear receptor binding SET domain protein 2 (NSD2) in an RCH-ACV wild type WT cells (2C) (AID 1645877); note: nearly all actives have a fitted effect of over 70% in size; note: potency is the fitted concentration of half-maximal effect
[7] = measured here: PEO1 parental Z-AUC

Chain of Phospholipid hydroperoxide glutathione peroxidase GPX4 (Homo sapiens) (P36969 whole entry, looked up): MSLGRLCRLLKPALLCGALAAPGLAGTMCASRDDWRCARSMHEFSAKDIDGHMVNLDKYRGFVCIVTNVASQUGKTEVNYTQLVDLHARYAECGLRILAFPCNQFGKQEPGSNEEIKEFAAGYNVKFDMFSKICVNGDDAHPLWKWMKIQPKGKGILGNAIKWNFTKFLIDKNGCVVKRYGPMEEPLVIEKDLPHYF
Chain of Glutathione peroxidase 1 (Homo sapiens) (P07203 whole entry, looked up): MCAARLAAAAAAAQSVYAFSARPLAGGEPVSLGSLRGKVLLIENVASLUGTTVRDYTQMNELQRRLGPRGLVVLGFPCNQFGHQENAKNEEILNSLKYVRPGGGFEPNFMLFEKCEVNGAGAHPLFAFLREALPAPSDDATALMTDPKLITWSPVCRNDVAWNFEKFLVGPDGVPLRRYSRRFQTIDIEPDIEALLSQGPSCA

Compound	Potency [1]	Potency [2]	Potency [3]	Potency [4]	Z-AUC [5]	Z-AUC [5, 7]	Z-AUC ([5]; measured here: PEO4 Z-AUC)	Potency [6]	Potency [5]
O=C(NO)c1ccc(C2=Nc3ccccc3Oc3ccccc32)cc1	18.6 µM (active)	2.95 µM (active)	inactive	inactive	-0.476 (inactive)	-1.06	-1.1	–	–
CC1(C)CCC2(CC1)N[C@@H](C(=O)N[C@@H]1CC[C@@H](C(N)=O)OC1)[C@H](c1ccnc(Cl)c1F)[C@]21C(=O)Nc2cc(Cl)ccc21	17.9 µM (active)	0.319 µM (active)	–	inactive	-0.537 (inactive)	-0.326	-0.309	0.201 µM (active)	–
Nc1nc(N)c2nc(-c3cccc(Cl)c3)c(N)nc2n1	inactive	1.05 µM (active)	4.09 µM (active)	–	-0.747 (inactive)	-0.162	-0.371	–	–
Cc1onc(-c2ccc(F)cc2)c1COc1ccc(C(=O)N2CCS(=O)(=O)CC2)cn1	inactive	inactive	inactive	inactive	0.971 (inactive)	1.31	0.844	–	–
O=C(O)/C(S)=C/c1ccc(I)cc1	inactive	inactive	inactive	–	0.452 (inactive)	0.731	0.789	–	–
CCC(C)CNCC(=O)N1CCc2sccc2C1c1cccc(C)n1 (stereo not given)	inactive	inactive	–	inactive	-0.668 (inactive)	-0.627	-0.749	inactive	–
O=c1c(-c2ccc(O)cc2)coc2c([C@@H]3O[C@H](CO)[C@@H](O)[C@H](O)[C@H]3O)c(O)ccc12	inactive	inactive	–	–	1.23 (inactive)	1.96	1.37	inactive	–
CN1C(=O)[C@@H](NC(=O)c2n[nH]c(Cc3ccccc3)n2)COc2ccccc21	inactive	inactive	–	–	-0.646 (inactive)	-0.812	-0.659	inactive	–
Cc1c(F)cccc1NC(=O)Nc1ccc(Cl)c(S(=O)(=O)[C@H]2CCCNC2)c1O	inactive	inactive	–	inactive	1.68 (inactive)	1.25	1.41	inactive	–
CNS(=O)(=O)Nc1nccc(Cc2c(C)c3ccc(Oc4ncccn4)cc3oc2=O)c1F	inactive	–	inactive	inactive	–	-1.08	-1.84	–	2.75 µM (active)
